MCF10A rereplic – inducers of DNA re-replication in MCF 10A breast cells | 2.9% of 350,000 active | MCF 10A DNA re-replication, Hoechst nuclear intensity, 48 h | Potency, µM (series often up to 46.1 µM), actives largely listed as activators; also: nearly all actives have a fitted effect of over 50% in size
Giardia killer – kills Giardia lamblia. Giardia lamblia trophozoite viability. activity change, % at 7.66 µM, hits read low. 0.15% of 340,000 active. AID 540267; in the data active = activity change below about -80%; inconclusive = between about -30% and that limit;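 also: parasites exposed to compound for two days anaerobically before the ATP read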
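Luminescent ATP signal served as the viability read-out, measured 15-30 min after adding ATP detection reagent to trophozoites that had been incubated with compounds for 48 hrs at 37 deg C anaerobically at 100 cells/well.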
BCR signal inh – chronic active BCR signaling inhibition | ABC-DLBCL IkBa-CBG/CBR reporter, luminescence ratio, 4 h | Potency, µM (doses to about 46.1 µM), usual class: inhibitors | 0.05% of 340,000 active; active = well fitted inhibition curve with a large enough effect in the signal ratio, with a control signal flat, not every such curve was filed as active; inconclusive = small, poorly fitted or top-dose-only effect, or effect the other way, or a change in a side signal; the % refers to the signal ratio
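TMD8 ABC-DLBCL cells carrying doxycycline-inducible green luciferase fused to IkappaBalpha plus unfused red luciferase were exposed to compounds (up to 46 uM) for 4 hrs at 37C. Activity came from the overlap-corrected green/red luminescence ratio.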
VP16 counter – counter-screen for ROR gamma inhibitors: Gal4-VP16 reporter | Drosophila S2 Gal4-VP16 UAS-luciferase, luminescence, 20 h | Potency, µM (series often up to 53.6 µM), usual class: inhibitors | 3.5% of 310,000 active | AID 2546;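 also: Gal4-VP16 expression switched on by copper sulfate through the metallothionein promoter; nearly all actives have a fitted effect of over 50% in size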
RORgamma inh – blocks mouse ROR gamma transcriptional activity. P51450. Drosophila S2 Gal4-RORgamma UAS-luciferase reporter, 20 h. Potency, µM (series often up to 53.6 µM), most hits filed as inhibitors. 5.4% of 310,000 active. AID 2551; also: nearly all actives have a fitted effect of over 60% in size
Target sequence (P51450 whole entry, looked up, the tested form may be a part): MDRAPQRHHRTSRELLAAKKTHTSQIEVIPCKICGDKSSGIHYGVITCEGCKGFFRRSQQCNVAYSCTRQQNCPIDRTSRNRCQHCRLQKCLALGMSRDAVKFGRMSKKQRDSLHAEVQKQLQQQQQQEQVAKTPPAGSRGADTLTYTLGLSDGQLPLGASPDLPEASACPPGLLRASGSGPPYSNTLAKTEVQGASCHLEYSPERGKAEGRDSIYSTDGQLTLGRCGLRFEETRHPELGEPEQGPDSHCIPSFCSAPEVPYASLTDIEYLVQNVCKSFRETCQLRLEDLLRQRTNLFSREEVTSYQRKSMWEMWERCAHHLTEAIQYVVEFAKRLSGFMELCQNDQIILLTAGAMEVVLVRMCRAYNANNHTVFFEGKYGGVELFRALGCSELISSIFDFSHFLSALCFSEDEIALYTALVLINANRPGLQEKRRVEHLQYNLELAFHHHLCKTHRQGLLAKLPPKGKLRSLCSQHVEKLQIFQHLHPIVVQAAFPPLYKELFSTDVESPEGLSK
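Stable Schneider cell line, Gal4 DNA-binding domain fused to ROR gamma, UAS-luciferase. Cmpd 1 hr RT → CuSO4 700 uM final → 20 hr RT → luciferase reagent 10 min → luminescence.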
SW480 rereplic – inducers of DNA re-replication in SW480 colon cancer cells. SW480 DNA re-replication, Hoechst DNA content imaging, 48 h. 1.8% of 340,000 active. Potency, µM (titrated, usually from 46.1 µM), most hits filed as activators. AID 624297; also: nearly all actives have a fitted effect of over 55% in size
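250 cells/well; 23 nL cpd via pin tool; 48 hr, 37 C, 5% CO2; Hoechst 40 min; imager read of total nuclear intensity, ex 405/em 500-530 nm.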
Numbers stand for hits; [ ] = another dose, or the depositor's remark. Compounds with a hit are over-represented: about 8.3% of the library has one in this group of screens. Unless noted, calls follow the shape of the dose curve; as a rule, active = well fitted curve in the direction sought with a large enough effect; inconclusive = small, poorly fitted or top-dose-only effect, or another doubt; inactive = no such curve, though single readings can be large; an effect the other way counts as inactive or inconclusive.

`COc1ccccc1/C=N/NC(=O)c1cccc(OC(F)(F)C(F)F)c1` gave MCF10A rereplic inactive, Giardia killer inactive, BCR signal inh inactive, VP16 counter inactive, RORgamma inh inactive and SW480 rereplic inconclusive.
Screening COc1ccc(NS(=O)(=O)c2cc(OC)ccc2NC(=O)c2cc(C)oc2C)cc1 returned MCF10A rereplic 13µM, Giardia killer inactive, BCR signal inh inactive, VP16 counter inactive, RORgamma inh inactive and SW480 rereplic 13µM.
For CCOC(=O)c1cnn(-c2nc3sc4c(c3c(=O)[nH]2)CCCC4)c1N the results were BCR signal inh inconclusive, VP16 counter 0.794µM and RORgamma inh 0.562µM.
S=C(N/N=C/c1ccccc1Cl)Nc1ccccc1 was read as MCF10A rereplic inactive, Giardia killer inactive, BCR signal inh inconclusive, VP16 counter inactive, RORgamma inh 0.71µM and SW480 rereplic inconclusive.
Screening Cc1cccc(/C=N/n2c(-c3ccccc3)n[nH]c2=S)c1O returned MCF10A rereplic inactive, Giardia killer inactive, BCR signal inh inactive, VP16 counter inconclusive, RORgamma inh inactive and SW480 rereplic inactive.
Screening CN1CCN(c2ccc(NC(=O)c3ccc([N+](=O)[O-])o3)cc2Cl)CC1 returned MCF10A rereplic 1.5µM, Giardia killer inconclusive, BCR signal inh inconclusive, VP16 counter inconclusive, RORgamma inh inconclusive and SW480 rereplic 1.5µM.
COc1cccc(Oc2ccc(C(F)(F)F)cc2NC(=O)CN2C(=O)NC3(CCCC3)C2=O)c1 was read as MCF10A rereplic 18.4µM, Giardia killer inactive, BCR signal inh inconclusive and SW480 rereplic inactive.
For N#Cc1ccccc1NC(=O)C1SC(=Nc2ccccc2)C(C(=O)Nc2ccc(Cl)cc2)=C1N (centres undefined) the results were MCF10A rereplic inconclusive, Giardia killer inactive, BCR signal inh inconclusive, VP16 counter inactive, RORgamma inh inactive and SW480 rereplic inactive.
For O=C(c1ccc(Cn2c(=S)[nH]c3cc4c(cc3c2=O)OCO4)cc1)N1CCN(c2ccccc2)CC1 the results were MCF10A rereplic inactive, Giardia killer inactive, BCR signal inh inactive, VP16 counter 6.3µM, RORgamma inh 3.2µM and SW480 rereplic inactive.
Screening Cc1cccc(C(=O)NCC(=O)N2CCN(c3ccccn3)CC2)c1 returned MCF10A rereplic inactive, Giardia killer inactive, BCR signal inh inactive and SW480 rereplic inactive.
Screening CCOC(=O)N1CCN(c2ncc(C(F)(F)F)cc2Cl)CC1 returned MCF10A rereplic inactive, Giardia killer inactive, BCR signal inh inactive, VP16 counter inactive, RORgamma inh inactive and SW480 rereplic inconclusive.
For CC(C)C[C@H](NC(=O)c1nc[nH]c1C(=O)NCCCCCNC(=O)OC(C)(C)C)C(=O)OCc1ccccc1 the results were MCF10A rereplic inconclusive, Giardia killer inactive, BCR signal inh inconclusive, VP16 counter 6.31µM, RORgamma inh 12.6µM and SW480 rereplic inactive.
For COc1ccc(OC)c2nc3c(cc12)CCC3 the results were MCF10A rereplic inactive, Giardia killer inactive, BCR signal inh inactive, VP16 counter inconclusive, RORgamma inh 15.8µM and SW480 rereplic inactive.
For O=C(CCCl)Nc1nc2c(s1)CCc1ccccc1-2 the results were MCF10A rereplic 18.4µM, Giardia killer inactive, BCR signal inh inconclusive, VP16 counter inactive, RORgamma inh inactive and SW480 rereplic inconclusive.
Screening CCOc1ccccc1N1CCN(C(=O)c2c(CC)noc2C)CC1 returned MCF10A rereplic inactive, Giardia killer inactive, BCR signal inh inactive and SW480 rereplic inactive.
`COc1ccc(C(=O)Oc2cccc(Nc3ncnc4ccccc34)c2)cc1OC` gave MCF10A rereplic inconclusive, Giardia killer inactive, BCR signal inh inconclusive, VP16 counter inconclusive, RORgamma inh inactive and SW480 rereplic inactive.
Screening Cc1nn2c(NCCCn3ccnc3)cc(C(C)C)nc2c1-c1ccccc1 returned MCF10A rereplic inactive, Giardia killer inactive, BCR signal inh inconclusive, VP16 counter inactive, RORgamma inh inconclusive and SW480 rereplic inactive.
Screening CC(=O)c1cccc(CN2CCCC(CCC(=O)NCc3ccc(C)o3)C2)c1 (centres undefined) returned MCF10A rereplic inactive, Giardia killer inactive, BCR signal inh inactive, VP16 counter inactive, RORgamma inh inactive and SW480 rereplic inactive.
For O=S(=O)(NC(=NCc1ccccc1)c1ccccc1)c1ccc(Br)cc1 the results were MCF10A rereplic inactive, Giardia killer inactive, BCR signal inh inactive, VP16 counter inactive, RORgamma inh inactive and SW480 rereplic inactive.
CCc1ccc(-c2cc(-c3n[nH]c(=S)n3CC)c3ccccc3n2)cc1 was read as BCR signal inh inactive, VP16 counter inactive and RORgamma inh 2µM.
Screening CCOc1ccc(NC(=S)Nc2ccc(C)c([N+](=O)[O-])c2)cc1 returned MCF10A rereplic inactive, Giardia killer inactive, BCR signal inh inactive, VP16 counter inconclusive, RORgamma inh 14µM and SW480 rereplic inactive.
Screening C=CCNC(=O)/C(C#N)=C/c1ccc(SC)cc1 returned MCF10A rereplic inactive, Giardia killer inactive, BCR signal inh inconclusive, VP16 counter inactive, RORgamma inh inactive and SW480 rereplic inactive.
Cc1cc(C)[n+](C)n1CC(O)Cn1c2ccccc2c2ccccc21 (centres undefined) was read as MCF10A rereplic inactive, Giardia killer inactive, BCR signal inh inactive, VP16 counter inactive, RORgamma inh inactive and SW480 rereplic inactive.
For CCOC(=O)c1c(-c2ccc(OC)cc2)csc1NC(=O)CNCc1ccco1 the results were MCF10A rereplic inconclusive, Giardia killer inactive, BCR signal inh inconclusive, VP16 counter 5.62µM, RORgamma inh 5.01µM and SW480 rereplic inactive.
Screening CCN(CC)CCn1c(=S)[nH]c2ccc(Cl)cc2c1=O returned MCF10A rereplic inactive, Giardia killer inactive, BCR signal inh inactive, VP16 counter inconclusive, RORgamma inh inconclusive and SW480 rereplic inactive.
Screening CN1c2ccccc2-c2nc3ccccc3n2C1c1cccs1 (centres undefined) returned MCF10A rereplic 10.3µM, Giardia killer inactive, BCR signal inh inconclusive, VP16 counter inactive, RORgamma inh 4.47µM and SW480 rereplic inconclusive.
`Cc1ccc(C(CC(=O)N2CCCC2)c2ccccc2)c(O)c1` (centres undefined) gave MCF10A rereplic inactive, Giardia killer inactive, BCR signal inh inactive, VP16 counter inactive, RORgamma inh inactive and SW480 rereplic inactive.
Screening NC(=O)c1oc2ccccc2c1NC(=O)c1ccc([N+](=O)[O-])o1 returned MCF10A rereplic inconclusive, Giardia killer -88, BCR signal inh inconclusive, VP16 counter inconclusive, RORgamma inh inconclusive and SW480 rereplic inconclusive.
For CC1(C)C[C@@H]2C(=O)CCC3O[C@@]3(C)CCC21 (some centres undefined) the results were VP16 counter inactive and RORgamma inh inactive.
CCNc1nc(CN2CCCCC2)nc2scc(-c3ccccc3)c12 was read as MCF10A rereplic inactive, Giardia killer inactive, BCR signal inh inactive, VP16 counter inconclusive, RORgamma inh 16µM and SW480 rereplic inactive.

Source: PubChem (National Center for Advancing Translational Sciences (NCATS))
